According to ChEMBL document CHEMBL1961873, “Compounds: GSK PKIS; Assays: Nanosyn kinase panel” (2012):

Key:
[1] = biological target: Dual specificity protein kinase CLK3 (Homo sapiens) (UniProt P49761); settings: at 1 µM;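 further: each value is the mean inhibition of CLK3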
[2] = biological target: Dual specificity tyrosine-phosphorylation-regulated kinase 1A (Homo sapiens) (UniProt Q13627); settings: at 0.1 µM
[3] = biological target: Dual specificity tyrosine-phosphorylation-regulated kinase 1A (Homo sapiens) (UniProt Q13627); settings: at 1 µM
[4] = biological target: Dual specificity tyrosine-phosphorylation-regulated kinase 1B (Homo sapiens) (UniProt Q9Y463); settings: at 0.1 µM
[5] = biological target: Dual specificity tyrosine-phosphorylation-regulated kinase 1B (Homo sapiens) (UniProt Q9Y463); settings: at 1 µM
[6] = biological target: T1, Dual specificity tyrosine-phosphorylation-regulated kinase 2 (Homo sapiens) (UniProt Q92630); settings: at 0.1 µM
T1 sequence (whole entry): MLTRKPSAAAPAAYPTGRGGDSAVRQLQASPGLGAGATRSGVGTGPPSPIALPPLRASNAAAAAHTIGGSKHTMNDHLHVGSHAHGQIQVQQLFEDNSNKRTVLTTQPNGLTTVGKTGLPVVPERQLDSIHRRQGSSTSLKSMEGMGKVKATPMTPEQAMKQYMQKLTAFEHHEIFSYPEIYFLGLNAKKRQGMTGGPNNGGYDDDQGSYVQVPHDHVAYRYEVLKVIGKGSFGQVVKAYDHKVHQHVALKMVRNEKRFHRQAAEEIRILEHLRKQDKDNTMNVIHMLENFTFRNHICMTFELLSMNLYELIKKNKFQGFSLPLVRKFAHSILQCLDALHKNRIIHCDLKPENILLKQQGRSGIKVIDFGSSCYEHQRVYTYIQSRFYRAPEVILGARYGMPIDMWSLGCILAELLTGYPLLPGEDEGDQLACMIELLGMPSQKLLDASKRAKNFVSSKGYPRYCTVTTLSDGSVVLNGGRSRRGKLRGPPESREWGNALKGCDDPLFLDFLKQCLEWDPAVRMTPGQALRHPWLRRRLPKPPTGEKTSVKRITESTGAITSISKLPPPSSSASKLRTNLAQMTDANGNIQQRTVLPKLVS

[7] = biological target: T1, Dual specificity tyrosine-phosphorylation-regulated kinase 2 (Homo sapiens); settings: at 1 µM
[8] = biological target: Glycogen synthase kinase-3 alpha (Homo sapiens) (UniProt P49840); settings: at 0.1 µM
[9] = biological target: Glycogen synthase kinase-3 alpha (Homo sapiens) (UniProt P49840); settings: at 1 µM
[10] = biological target: Glycogen synthase kinase-3 beta (Homo sapiens) (UniProt P49841); settings: at 0.1 µM;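 further: values are mean percent inhibition of GSK3B activity, from the GSK Published Kinase Inhibitor Set (PKIS) screening dataset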
Glycogen synthase kinase-3 beta (Homo sapiens), sequence (P49841 whole entry, looked up): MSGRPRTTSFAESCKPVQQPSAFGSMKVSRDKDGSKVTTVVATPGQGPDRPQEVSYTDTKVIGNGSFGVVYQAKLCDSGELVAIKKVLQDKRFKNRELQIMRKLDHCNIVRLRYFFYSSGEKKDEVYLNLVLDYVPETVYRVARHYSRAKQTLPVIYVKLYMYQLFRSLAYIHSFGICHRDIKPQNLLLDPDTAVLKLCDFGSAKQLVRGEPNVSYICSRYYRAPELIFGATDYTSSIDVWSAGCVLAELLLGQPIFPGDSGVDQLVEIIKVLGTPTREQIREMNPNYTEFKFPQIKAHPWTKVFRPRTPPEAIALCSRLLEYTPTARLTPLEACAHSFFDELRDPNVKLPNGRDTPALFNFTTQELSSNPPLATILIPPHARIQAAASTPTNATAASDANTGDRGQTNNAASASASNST

Dual specificity tyrosine-phosphorylation-regulated kinase 1B (Homo sapiens), sequence (Q9Y463 whole entry, looked up): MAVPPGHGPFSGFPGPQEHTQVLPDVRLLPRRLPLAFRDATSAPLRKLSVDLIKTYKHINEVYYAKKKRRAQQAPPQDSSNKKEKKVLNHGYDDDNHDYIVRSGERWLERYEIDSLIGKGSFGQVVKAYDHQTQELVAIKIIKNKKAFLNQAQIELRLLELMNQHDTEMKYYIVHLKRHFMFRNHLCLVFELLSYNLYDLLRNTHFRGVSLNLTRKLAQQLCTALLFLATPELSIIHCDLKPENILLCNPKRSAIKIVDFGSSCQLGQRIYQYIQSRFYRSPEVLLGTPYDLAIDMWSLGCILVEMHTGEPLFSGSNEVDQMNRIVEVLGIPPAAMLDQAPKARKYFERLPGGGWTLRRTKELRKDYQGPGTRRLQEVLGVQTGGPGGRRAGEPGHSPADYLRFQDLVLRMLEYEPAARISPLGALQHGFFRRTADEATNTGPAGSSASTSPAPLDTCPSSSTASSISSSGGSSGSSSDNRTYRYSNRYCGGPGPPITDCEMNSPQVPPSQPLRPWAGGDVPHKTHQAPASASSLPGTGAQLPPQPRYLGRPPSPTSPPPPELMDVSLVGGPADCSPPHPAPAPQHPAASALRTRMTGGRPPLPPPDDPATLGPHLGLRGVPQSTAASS
Dual specificity protein kinase CLK3 (Homo sapiens), sequence (P49761 whole entry, looked up): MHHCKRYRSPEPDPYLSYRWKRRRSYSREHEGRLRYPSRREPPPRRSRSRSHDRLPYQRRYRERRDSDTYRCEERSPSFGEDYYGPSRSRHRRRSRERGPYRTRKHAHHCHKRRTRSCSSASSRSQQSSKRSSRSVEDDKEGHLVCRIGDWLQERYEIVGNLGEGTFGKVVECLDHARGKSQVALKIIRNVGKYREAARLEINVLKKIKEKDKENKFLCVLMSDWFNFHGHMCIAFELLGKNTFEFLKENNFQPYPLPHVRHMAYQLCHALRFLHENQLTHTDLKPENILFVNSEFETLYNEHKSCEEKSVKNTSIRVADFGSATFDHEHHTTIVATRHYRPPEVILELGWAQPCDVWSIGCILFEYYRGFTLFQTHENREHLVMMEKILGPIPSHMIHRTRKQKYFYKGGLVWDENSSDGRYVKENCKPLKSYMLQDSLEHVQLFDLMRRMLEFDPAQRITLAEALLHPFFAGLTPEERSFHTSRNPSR
Glycogen synthase kinase-3 alpha (Homo sapiens), sequence (P49840 2-483 limits assumed): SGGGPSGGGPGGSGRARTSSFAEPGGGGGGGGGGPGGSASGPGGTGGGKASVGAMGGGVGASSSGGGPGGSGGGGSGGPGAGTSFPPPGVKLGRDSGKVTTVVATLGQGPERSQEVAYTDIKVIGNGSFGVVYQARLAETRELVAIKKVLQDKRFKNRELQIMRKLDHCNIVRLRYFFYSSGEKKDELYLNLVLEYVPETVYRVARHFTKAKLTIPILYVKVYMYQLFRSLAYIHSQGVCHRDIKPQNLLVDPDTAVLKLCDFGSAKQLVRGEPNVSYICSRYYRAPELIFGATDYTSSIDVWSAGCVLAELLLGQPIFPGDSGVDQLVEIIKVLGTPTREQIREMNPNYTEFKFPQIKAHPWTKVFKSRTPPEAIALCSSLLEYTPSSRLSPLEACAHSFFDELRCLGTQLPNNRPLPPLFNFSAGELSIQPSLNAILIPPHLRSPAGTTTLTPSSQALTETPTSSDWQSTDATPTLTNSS

SMILES | inhibition [1] | inhibition [2] | inhibition [3] | inhibition [4] | inhibition [5] | inhibition [6] | inhibition [7] | inhibition [8] | inhibition [9] | inhibition [10]
NC(=O)c1sc(-n2cnc3ccc(C(F)(F)F)cc32)cc1OCc1ccccc1Br | 4.85% | 2.74% | 8.54% | -0.4% | 2.27% | 2.93% | 4.03% | 1.26% | 7.48% | -0.61%
COc1cc(Nc2nccc(Nc3ccc4c(C)n[nH]c4c3)n2)cc(OC)c1OC | 6.44% | 0.88% | 7.54% | 2.83% | 5.43% | 1.95% | 4.25% | 2.79% | 17.3% | 2.73%
CCNC(=O)O[C@H]1CN[C@H](C#Cc2cc3ncnc(Nc4ccc(OCc5cccc(F)c5)c(Cl)c4)c3s2)C1 | 2.52% | 1.66% | 3.98% | 0.74% | 1.59% | 3.13% | 5.14% | 3.4% | 9.61% | 2.01%
[O-][S+]1CCN(Cc2ccc(-c3ccc4ncnc(Nc5ccc(OCc6cccc(F)c6)c(Cl)c5)c4c3)o2)CC1 | 1.25% | 4.05% | 3.96% | 0.06% | 1.57% | 4.92% | 4.13% | 3.26% | 5.28% | 3.06%
COc1cccc(-c2c[nH]c3c(N/N=C/c4ccncc4)ncnc23)c1 | 14% | 16.1% | 58.5% | 11.3% | 50.5% | 11.7% | 57.8% | 78.9% | 83.5% | 76.6%
CCc1nn2ncccc2c1-c1ccnc(NC2CC2)n1 | 0.97% | 1.95% | 4.71% | 1.01% | 5.27% | 1.81% | 10.9% | 6.96% | 9.03% | 6.18%
CCCN1CCC(c2ccc(Nc3nc(Nc4cc(F)ccc4C(N)=O)c4cc[nH]c4n3)c(OC)c2)CC1 | 22% | 63.1% | 81.9% | 65.2% | 81.9% | 10.3% | 49% | 6.12% | 8.5% | 4.67%
Fc1ccc(-c2cc(-c3c[nH]nc3-c3ccccn3)ccn2)cc1 | 0.54% | 2.96% | 5.69% | -1.65% | -0.27% | 3.36% | 4.06% | 2.14% | 2.16% | 1.39%
COC(=O)Nc1nc2ccc(S(=O)(=O)c3ccc(NC(=O)Nc4cc(C(F)(F)F)ccc4F)cc3)cc2[nH]1 | 0.84% | 1.81% | 3.41% | 0.89% | 0.66% | 2.74% | 3.12% | 2.8% | 7.37% | 0.8%
CNC(=O)c1cc(-c2ccc(F)cc2)cc(-c2ccc(S(=O)(=O)N3CCCC3)cc2)c1N | 1.45% | 2.86% | 3.9% | -1.54% | -0.38% | 2.23% | 2.03% | 3.5% | 5.1% | 2.65%
Fc1ccc(-c2nn3ncccc3c2-c2ccnc(Nc3ccc4c(c3)OCCO4)n2)cc1 | 0.91% | 1.5% | 3.37% | 0.99% | -1.69% | 3.56% | 4.44% | 19.6% | 59.7% | 39%
CNC(=O)c1cncc(/C=C/c2ccccc2Cl)c1 | 0.64% | -0.68% | 0.12% | -0.37% | 0.88% | 1.32% | 1.49% | 3.11% | 8.27% | 3.39%
CC(C)COC(=O)c1ccc2c(c1)/C(=C/Nc1ccc(S(N)(=O)=O)cc1)C(=O)N2 | 11.4% | 11.9% | 57% | 12% | 53.9% | 1.28% | 22.4% | 34.8% | 80.6% | 36.1%
CN(C)CCOc1ccc(-c2nc(-c3ccncc3)c(-c3ccc4c(c3)CC/C4=N\O)[nH]2)cc1 | 3.66% | 4.17% | 8.33% | 2.86% | 5.07% | 2.04% | 4.1% | 5.08% | 9.93% | 4.7%
c1cc(-c2cnn3nc(N4CCOCC4)ccc23)nc(NC2CC2)n1 | 8.62% | 7.48% | 40.4% | 6.08% | 35.8% | 5.57% | 32.8% | 4.47% | 26.4% | 2.95%
NS(=O)(=O)c1ccc(Nc2ncc(-c3ccccc3)o2)cc1 | 6.65% | 6.93% | 16% | 5.92% | 12.5% | 2.13% | 8.68% | 12.9% | 43.4% | 11.4%
COc1ccc2[nH]c3c4[nH]c5ccc(OC)cc5c4c4c(c3c2c1)C(=O)NC4=O | 4.44% | 10.1% | 43.1% | 2.55% | 26.1% | 6.81% | 29% | 1.75% | 6.24% | 3.92%
